# Test results as given in PubChem BioAssay.
# Results filed as inconclusive are left out. Activity calls are given as the source filed them.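 How the source made its calls, unless noted: active means inhibition above 50%, about 3 SD of the validation set; inactive means the rest.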
# Experiments:
# [1] = yeast TOR pathway RPL19A-GFP modulators, primary screen, cell-based, S. cerevisiae, multiplex flow cytometry (AID 1862; in the data active means percent of DMSO control GFP below about 86%;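 further: lower values mimic rapamycin by blocking the RPL19A rise seen in DMSO cells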); details: S. cerevisiae RPL19A-GFP strain, flow cytometry fluorescence, 3 h; at 10 µM; stronger effect = lower value
# [2] = modulators of MEP2-GFP levels in yeast, primary screen, S. cerevisiae, multiplex flow cytometry (AID 1867;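 active means GFP response, as percent of the DMSO control, above the screen-wide mean plus 3 SD, about 139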;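 further: median GFP channel fluorescence of barcode-gated MEP2-GFP cells measured by flow cytometry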); details: S. cerevisiae MEP2-GFP strain, 3 h, at 10 µM, stronger effect = higher value, 100% means same as DMSO wells
# [3] = modulators of CIT2-GFP expression in yeast, primary screen, S. cerevisiae, GFP fusion, multiplex flow cytometry (AID 1870;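 active means percent response above a set limit, the screen-wide mean plus 3 SD, cut at about 130% in these data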;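 further: barcoded CIT2-GFP strain pooled with four other GFP strains with rapamycin as positive control; median GFP fluorescence per well over plate mean of DMSO wells so 100% = DMSO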); details: 3 h, at 10 µM, stronger effect = higher value
# [4] = modulators of LAP4-GFP expression in yeast, primary screen, S. cerevisiae, multiplex flow cytometry (AID 1873;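 active means GFP signal, as percent of the solvent control, above the screen mean plus 3 SD, about 149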); details: 3 h, at 10 µM, stronger effect = higher value
# [5] = modulators of AGP1-GFP expression in yeast TOR pathway, primary screen, cell-based, multiplex flow cytometry, S. cerevisiae (AID 1887;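 active means GFP signal above the screen-wide mean plus 3 SD, that is over about 124.5% of the solvent control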;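 further: AGP1-GFP fusion strain of S. cerevisiae within a five-strain barcoded multiplex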); details: 3 h, at 10 µM, stronger effect = higher value
# [6] = inhibitors of CD8+ T cell-vesicle binding, pilot screen, LFA-1/ICAM-1 modulator project, MLPCN validation set, flow cytometry (AID 2523;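 active means response below a set limit, under 55% cells CD8-positive and vesicle-bound, and CD8 cells' 90th-percentile brightness under 279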;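 on vesicle binding response: mean PE anti-B7-1 fluorescence of CD8+ cells relative to row control; 100% = QL9-loaded vesicles with DMSO vehicle in the same plate row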); details: 2C mouse CD8+ T cells, at 7 µM, stronger effect = lower value; double positive events: measured here: CD8+/vesicle+ event percentage
# [7] = target: Integrin beta-1 (Homo sapiens) + Integrin alpha-4 (Homo sapiens) (UniProt P13612+P05556); test: inhibition of HUTS-21 binding to VLA-4, pilot screen, VLA-4 allosteric modulator project, U937 cells, HUTS-21 mAb, flow cytometry, validation set (AID 2674); details: HUTS-21 LIBS mAb binding, at 6.7 µM, stronger effect = higher value, binding induced by LDV ligand;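 further: antibody binding induced by the VLA-4 ligand LDV present at three times its Kd; 0% = LDV ligand with antibody and no compound and 100% = antibody without LDV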
# Integrin beta-1 (Homo sapiens) + Integrin alpha-4 (Homo sapiens), sequence (P05556 whole entry, looked up): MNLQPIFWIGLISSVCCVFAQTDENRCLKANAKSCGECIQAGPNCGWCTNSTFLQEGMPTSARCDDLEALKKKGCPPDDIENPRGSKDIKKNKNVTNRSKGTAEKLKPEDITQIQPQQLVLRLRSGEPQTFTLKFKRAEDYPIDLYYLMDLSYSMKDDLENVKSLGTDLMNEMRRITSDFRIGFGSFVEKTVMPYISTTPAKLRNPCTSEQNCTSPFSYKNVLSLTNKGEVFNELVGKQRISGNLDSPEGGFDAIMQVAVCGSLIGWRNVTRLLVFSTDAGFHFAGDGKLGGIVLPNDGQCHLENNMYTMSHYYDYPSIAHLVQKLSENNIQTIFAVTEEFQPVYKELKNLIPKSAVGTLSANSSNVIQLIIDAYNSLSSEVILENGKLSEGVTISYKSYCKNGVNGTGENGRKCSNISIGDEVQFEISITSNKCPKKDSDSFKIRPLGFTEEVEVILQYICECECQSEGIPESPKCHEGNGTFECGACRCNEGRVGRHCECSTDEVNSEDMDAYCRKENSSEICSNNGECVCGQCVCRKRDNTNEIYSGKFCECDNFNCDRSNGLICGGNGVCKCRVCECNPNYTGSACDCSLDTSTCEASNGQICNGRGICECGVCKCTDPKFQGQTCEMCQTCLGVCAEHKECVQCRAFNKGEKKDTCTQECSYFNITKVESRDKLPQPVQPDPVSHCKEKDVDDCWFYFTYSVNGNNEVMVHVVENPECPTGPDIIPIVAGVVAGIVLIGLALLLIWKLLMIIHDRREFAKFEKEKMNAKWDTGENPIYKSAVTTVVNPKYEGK
# Integrin beta-1 (Homo sapiens) + Integrin alpha-4 (Homo sapiens), sequence (P13612 whole entry, looked up): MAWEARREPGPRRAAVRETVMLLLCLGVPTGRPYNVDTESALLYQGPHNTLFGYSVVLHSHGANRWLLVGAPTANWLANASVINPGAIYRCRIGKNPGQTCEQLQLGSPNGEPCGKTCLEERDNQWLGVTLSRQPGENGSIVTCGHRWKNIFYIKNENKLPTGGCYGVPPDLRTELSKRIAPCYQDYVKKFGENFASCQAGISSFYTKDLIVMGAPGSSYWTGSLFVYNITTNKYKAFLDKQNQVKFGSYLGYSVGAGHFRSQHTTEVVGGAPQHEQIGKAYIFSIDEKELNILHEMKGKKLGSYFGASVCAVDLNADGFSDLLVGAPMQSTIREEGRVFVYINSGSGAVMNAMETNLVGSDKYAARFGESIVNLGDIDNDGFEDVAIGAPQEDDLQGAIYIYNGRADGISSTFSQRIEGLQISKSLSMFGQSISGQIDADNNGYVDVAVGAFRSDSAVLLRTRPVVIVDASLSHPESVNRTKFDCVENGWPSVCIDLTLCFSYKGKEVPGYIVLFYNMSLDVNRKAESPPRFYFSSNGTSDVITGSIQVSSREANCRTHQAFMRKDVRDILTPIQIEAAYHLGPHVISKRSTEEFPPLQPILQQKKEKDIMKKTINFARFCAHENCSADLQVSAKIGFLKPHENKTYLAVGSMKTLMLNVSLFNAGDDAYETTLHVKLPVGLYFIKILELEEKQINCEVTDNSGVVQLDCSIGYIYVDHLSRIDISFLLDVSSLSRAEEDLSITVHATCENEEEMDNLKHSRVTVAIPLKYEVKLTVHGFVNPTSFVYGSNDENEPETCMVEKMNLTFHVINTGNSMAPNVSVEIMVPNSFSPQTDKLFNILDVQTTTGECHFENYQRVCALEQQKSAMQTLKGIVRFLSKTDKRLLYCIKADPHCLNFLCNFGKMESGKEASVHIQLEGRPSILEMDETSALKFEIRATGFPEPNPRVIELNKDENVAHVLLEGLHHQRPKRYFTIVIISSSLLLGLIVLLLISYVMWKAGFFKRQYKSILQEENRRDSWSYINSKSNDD
# [8] = superoxide lowering in aged yeast cells, pilot screen, validation compound set (AID 2706;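 active means superoxide response below 65% of plate, a cut near 3 SD across the whole screen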;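 further: yeast exposed to compound for one week at 30 degrees C before staining; 100% = mean of all compound wells on the same plate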); details: S. cerevisiae aging, superoxide DHE fluorescence; at 10 µM; stronger effect = lower value
# [9] = target: Beta-adrenergic receptor kinase 1 (Homo sapiens) (UniProt P25098); test: GRK2 binders displacing RNA aptamer, biochemical, validation, human GRK2, bead flow cytometry (AID 488806;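 active means aptamer binding inhibition above 30%, about 3 SD of noise from non-fluorescent compounds; inactive means inhibition at or below 30%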); details: bead-bound GRK2, FAM-aptamer displacement, at 10 µM, stronger effect = higher value
# Beta-adrenergic receptor kinase 1 (Homo sapiens), sequence (P25098 whole entry, looked up): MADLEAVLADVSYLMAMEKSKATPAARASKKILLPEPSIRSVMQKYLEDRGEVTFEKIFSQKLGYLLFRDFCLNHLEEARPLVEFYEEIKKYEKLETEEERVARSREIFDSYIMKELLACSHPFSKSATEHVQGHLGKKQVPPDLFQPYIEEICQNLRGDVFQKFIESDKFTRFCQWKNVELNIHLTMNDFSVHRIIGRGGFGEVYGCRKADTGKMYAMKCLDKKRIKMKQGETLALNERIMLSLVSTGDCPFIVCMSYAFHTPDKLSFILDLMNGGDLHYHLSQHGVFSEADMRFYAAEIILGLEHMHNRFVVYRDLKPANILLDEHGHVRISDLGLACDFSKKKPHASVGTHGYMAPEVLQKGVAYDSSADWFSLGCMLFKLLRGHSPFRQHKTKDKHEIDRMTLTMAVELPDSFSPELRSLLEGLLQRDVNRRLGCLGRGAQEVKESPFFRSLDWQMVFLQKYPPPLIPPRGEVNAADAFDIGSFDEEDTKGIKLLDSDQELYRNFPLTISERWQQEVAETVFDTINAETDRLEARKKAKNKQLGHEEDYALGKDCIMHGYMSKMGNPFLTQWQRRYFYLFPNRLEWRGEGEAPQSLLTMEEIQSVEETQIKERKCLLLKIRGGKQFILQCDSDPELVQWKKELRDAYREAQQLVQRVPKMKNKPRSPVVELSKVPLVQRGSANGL
# [10] = target: Beta-2 adrenergic receptor (Homo sapiens) (UniProt P07550); test: beta2AR agonists driving receptor internalization, pilot screen, cell-based, FAP fluorogen, flow cytometry, validation set (AID 504459;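 active means percent response above 42, roughly 3 SD of non-fluorescent test compounds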;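 further: agonist-driven loss of surface beta2AR via internalization measured by FAP dye flow cytometry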); details: Am2.2-beta2AR cells, FAP surface receptor flow cytometry; at 10 µM; stronger effect = higher value
# Beta-2 adrenergic receptor (Homo sapiens), sequence (P07550 whole entry, looked up): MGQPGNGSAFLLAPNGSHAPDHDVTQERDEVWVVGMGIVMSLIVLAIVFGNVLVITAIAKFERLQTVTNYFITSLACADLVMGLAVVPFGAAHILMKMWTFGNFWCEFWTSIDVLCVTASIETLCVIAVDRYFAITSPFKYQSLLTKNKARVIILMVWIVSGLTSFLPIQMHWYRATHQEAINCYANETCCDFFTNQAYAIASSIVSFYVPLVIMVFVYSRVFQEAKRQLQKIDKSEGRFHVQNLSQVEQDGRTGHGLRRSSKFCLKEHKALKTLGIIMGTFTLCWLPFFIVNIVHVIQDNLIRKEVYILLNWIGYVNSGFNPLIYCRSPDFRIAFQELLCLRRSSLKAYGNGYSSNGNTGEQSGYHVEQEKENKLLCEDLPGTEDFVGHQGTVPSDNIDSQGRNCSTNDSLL
# [11] = target: AP-2 complex subunit beta (Homo sapiens) (UniProt P63010); test: inhibitors of arrestin peptide binding to AP2, pilot screen, biochemical, validation set, GST-AP2 beads, flow cytometry (AID 504541;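 active means inhibition above 54%, about 3 SD of non-fluorescent compounds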;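 further: AP2 carries R879A mutation and is captured from E. coli lysate; bead-bound FITC arrestin peptide fluorescence measuring arrestin peptide binding to AP2; 0% = DMSO wells and 100% = excess unlabeled arrestin peptide control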); details: FITC arrestin peptide, at 10 µM, stronger effect = higher value, AP2 beta2 appendage fragment, R879A mutant
# AP-2 complex subunit beta (Homo sapiens), sequence (P63010 whole entry, looked up, the tested form may be a part, one chain of several): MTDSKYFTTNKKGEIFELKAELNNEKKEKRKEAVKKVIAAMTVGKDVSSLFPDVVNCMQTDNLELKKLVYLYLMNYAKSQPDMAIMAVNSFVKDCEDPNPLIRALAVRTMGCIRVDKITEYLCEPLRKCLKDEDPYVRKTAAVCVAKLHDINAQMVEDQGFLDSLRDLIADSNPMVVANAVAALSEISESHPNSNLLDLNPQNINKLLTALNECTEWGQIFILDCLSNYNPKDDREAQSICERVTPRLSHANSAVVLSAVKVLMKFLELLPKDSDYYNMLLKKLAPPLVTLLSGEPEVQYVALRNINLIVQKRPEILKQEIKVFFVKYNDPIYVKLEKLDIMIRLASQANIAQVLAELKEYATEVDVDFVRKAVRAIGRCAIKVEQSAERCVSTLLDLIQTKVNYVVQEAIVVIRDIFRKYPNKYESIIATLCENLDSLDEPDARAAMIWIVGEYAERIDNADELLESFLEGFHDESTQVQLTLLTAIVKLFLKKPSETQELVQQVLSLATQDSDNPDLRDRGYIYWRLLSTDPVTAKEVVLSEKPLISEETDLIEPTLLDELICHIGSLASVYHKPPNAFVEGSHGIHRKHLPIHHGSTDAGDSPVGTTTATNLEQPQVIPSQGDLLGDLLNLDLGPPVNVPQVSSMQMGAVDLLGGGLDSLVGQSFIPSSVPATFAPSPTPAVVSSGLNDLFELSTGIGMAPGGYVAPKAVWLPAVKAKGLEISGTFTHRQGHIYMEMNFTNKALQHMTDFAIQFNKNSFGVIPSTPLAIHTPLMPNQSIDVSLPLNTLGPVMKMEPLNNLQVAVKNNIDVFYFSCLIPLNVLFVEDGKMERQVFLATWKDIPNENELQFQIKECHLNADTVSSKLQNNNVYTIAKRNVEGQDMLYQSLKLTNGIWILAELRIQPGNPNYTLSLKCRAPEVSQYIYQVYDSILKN
# [12] = yeast V-ATPase proton transport modulators, S. cerevisiae, pHLuorin, HTS validation (AID 504600; in the data active means response above about 15%;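 further: plate controls were DMSO for no effect and reference compound for full effect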); details: S. cerevisiae pHLuorin cytosolic pH, at 10 µM, stronger effect = higher value
# [13] = test system: anti-desmoglein-3 scFv antibody binding to human DSG3; test: inhibitors of anti-DSG3 scFv binding to DSG3, pilot screen, biochemical, validation compound set, bead-based, flow cytometry (AID 588368;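 active means binding below the plate cutoff, the plate median minus 3 SD, with a reading above zero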;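 further: signal is the median channel fluorescence of bead-bound GFP antibody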); details: Protein G beads, DSG3-Fc, scFv-GFP binding, at 10 µM, stronger effect = lower value
# [14] = inhibitors of fungal efflux pumps CDR1, CDR2, MDR1, pilot screen, validation compound set, multiplex, phenotypic (AID 588506;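 active means efflux inhibition above 0.42, the validation set average plus 4 SD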;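 further: Nile Red retained in cells so higher fluorescence means more efflux inhibition; 0 = negative control wells and 1 = enniatin B 25 µM full block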); details: S. cerevisiae pump-expressing triplex, Nile Red efflux flow cytometry; at 10 µM; stronger effect = higher value; the pumps come from Candida albicans
# [15] = target: ATP-binding cassette sub-family B member 6 (Homo sapiens) (UniProt Q9NP58); test: ABCB6 transporter inhibitors, pilot screen, K562-ABCB6 cells, flow cytometry, validation set (AID 588550;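 active means inhibition above the screen-wide mean plus 3 SD, about 51%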;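 further: 0% = DMSO wells and 100% = benzethonium chloride 70 µM positive control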); details: K562-ABCB6 porphyrin accumulation, 1 h, at 10 µM, stronger effect = higher value
# ATP-binding cassette sub-family B member 6 (Homo sapiens), sequence (Q9NP58 whole entry, looked up): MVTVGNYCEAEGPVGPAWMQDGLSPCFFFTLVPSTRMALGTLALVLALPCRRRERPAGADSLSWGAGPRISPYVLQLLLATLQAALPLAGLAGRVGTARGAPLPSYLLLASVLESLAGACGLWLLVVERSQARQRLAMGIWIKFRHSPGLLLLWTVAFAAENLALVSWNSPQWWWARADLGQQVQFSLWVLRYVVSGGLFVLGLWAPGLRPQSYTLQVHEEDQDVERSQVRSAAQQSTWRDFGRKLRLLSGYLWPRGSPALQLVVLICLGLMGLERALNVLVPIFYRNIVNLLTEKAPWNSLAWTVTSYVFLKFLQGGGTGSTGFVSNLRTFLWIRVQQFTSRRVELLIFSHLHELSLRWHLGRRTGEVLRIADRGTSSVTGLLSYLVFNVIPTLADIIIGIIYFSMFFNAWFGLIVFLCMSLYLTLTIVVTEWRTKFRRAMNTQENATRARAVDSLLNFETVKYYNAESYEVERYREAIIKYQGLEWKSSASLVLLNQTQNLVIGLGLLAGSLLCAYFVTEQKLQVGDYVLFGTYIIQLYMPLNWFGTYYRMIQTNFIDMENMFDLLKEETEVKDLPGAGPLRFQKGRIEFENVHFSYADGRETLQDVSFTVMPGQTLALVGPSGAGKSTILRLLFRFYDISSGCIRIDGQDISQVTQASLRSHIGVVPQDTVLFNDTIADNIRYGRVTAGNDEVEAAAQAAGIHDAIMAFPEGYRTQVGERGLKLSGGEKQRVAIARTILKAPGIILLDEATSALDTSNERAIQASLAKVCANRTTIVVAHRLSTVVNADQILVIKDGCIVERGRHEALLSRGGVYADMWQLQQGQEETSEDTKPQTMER
# [16] = promoters of myeloid differentiation in arrested cells, primary screen, cell-based, GFP/MAC1 double positive, flow cytometry, validation set (AID 588685;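 active means differentiation response of at least 50%, scaled between solvent and reference control, from cells with both markers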;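 further: compound exposure lasts four days before antibody staining and flow analysis; 0% = DMSO wells and 100% = 5 µM fulvestrant positive control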); details: ER-HoxA9 marrow cells, stronger effect = higher value, normalized: vehicle 0, fulvestrant 100
SMILES,percent of DMSO control GFP [1],GFP response vs DMSO [2],percent response of DMSO control [3],GFP response vs DMSO [4],"GFP response, % of DMSO [5]",double positive events [6] [%],vesicle binding response [6],inhibition [7],superoxide response (% of plate) [8],aptamer binding inhibition [9],response [10],inhibition [11],response [12],binding (% of control) [13],efflux inhibition (fraction of control) [14],inhibition [15],differentiation response [16]
CSCCC(NC(=O)OC(C)(C)C)C(=O)Oc1ccc2c(=O)c(-c3ccc4c(c3)OCCO4)coc2c1 (stereo not drawn),95.9% (inactive),107% (inactive),94.8% (inactive),132% (inactive),102% (inactive),59.4,190% (inactive),-1.79% (inactive),99.7% (inactive),2% (inactive),0.95% (inactive),3.81% (inactive),-3.69% (inactive),100% (inactive),-0.1 (inactive),1% (inactive),5.6% (inactive)
COc1cccc(-n2c(C)c3c(OC)cccc(=O)c3c2C)c1,89.8% (inactive),140% (active),106% (inactive),85.8% (inactive),92.4% (inactive),49.9,53.8% (active),-33.3% (inactive),109% (inactive),5% (inactive),-3.28% (inactive),41% (inactive),-5.84% (inactive),103% (inactive),0.12 (inactive),0% (inactive),-4.91% (inactive)
O=C(O)c1ccc(OCCn2ccnc2)cc1,103% (inactive),95.6% (inactive),106% (inactive),93.7% (inactive),112% (inactive),66.1,173% (inactive),9.63% (inactive),91.6% (inactive),-2% (inactive),-0.04% (inactive),-0.39% (inactive),2.25% (inactive),101% (inactive),0.36 (inactive),16% (inactive),2.74% (inactive)
c1ccc(SSc2ccccc2)cc1,105% (inactive),108% (inactive),118% (inactive),96.6% (inactive),103% (inactive),62.9,301% (inactive),-0.45% (inactive),93.6% (inactive),2% (inactive),1.12% (inactive),-24.5% (inactive),3.24% (inactive),93.5% (inactive),-0.04 (inactive),-6% (inactive),-2.69% (inactive)
COc1ccccc1OCC(=O)O,96.3% (inactive),107% (inactive),98.6% (inactive),122% (inactive),103% (inactive),61.5,167% (inactive),3.67% (inactive),106% (inactive),-3% (inactive),-4.79% (inactive),-3.11% (inactive),-0.38% (inactive),99.3% (inactive),-0.06 (inactive),6% (inactive),-26.4% (inactive)
Cc1csc(N)n1,101% (inactive),105% (inactive),114% (inactive),86.9% (inactive),101% (inactive),69.2,201% (inactive),-7.12% (inactive),87% (inactive),-1% (inactive),4.23% (inactive),5.92% (inactive),-1.8% (inactive),105% (inactive),-0.31 (inactive),12% (inactive),9.01% (inactive)
CN1[C@@H]2CC[C@H]1CC(OC(=O)C(CO)c1ccccc1)C2 (stereo partly drawn),99.6% (inactive),97.7% (inactive),103% (inactive),86.1% (inactive),98% (inactive),61.1,163% (inactive),8.29% (inactive),113% (inactive),25% (inactive),-0.25% (inactive),-4.27% (inactive),3.64% (inactive),101% (inactive),-0.205 (inactive),7% (inactive),-13.3% (inactive)
COc1ccc2[nH]c(=O)c3c(c2c1)OC(C)(C)C=C3,93.7% (inactive),105% (inactive),89.1% (inactive),119% (inactive),95.1% (inactive),59.1,88% (inactive),-3.16% (inactive),99.1% (inactive),4% (inactive),5.61% (inactive),-1.86% (inactive),2.4% (inactive),101% (inactive),0.08 (inactive),6% (inactive),8.8% (inactive)
COc1ccc(C(C)=O)c2c1OCCO2,100% (inactive),94.1% (inactive),91.9% (inactive),88.7% (inactive),97.2% (inactive),65.9,891% (inactive),-2.53% (inactive),97.6% (inactive),1% (inactive),3.38% (inactive),14.1% (inactive),0.17% (inactive),99.5% (inactive),-0.07 (inactive),11% (inactive),-1.71% (inactive)
O=C(O)C1CSC(c2ccco2)N1 (stereo not drawn),102% (inactive),103% (inactive),102% (inactive),120% (inactive),124% (inactive),60.6,168% (inactive),-19% (inactive),100% (inactive),33% (active),-18.6% (inactive),10% (inactive),-1.58% (inactive),99.5% (inactive),0.04 (inactive),2% (inactive),-2.03% (inactive)
C[C@H](NC(=O)C1(c2ccccc2)CCN(C(=O)[C@H]2CSCN2C(=O)OC(C)(C)C)CC1)C(=O)O,105% (inactive),103% (inactive),99.6% (inactive),110% (inactive),117% (inactive),62,161% (inactive),17.6% (inactive),95.1% (inactive),6% (inactive),-18.9% (inactive),-3.02% (inactive),-2.91% (inactive),103% (inactive),-0.09 (inactive),1% (inactive),-1.05% (inactive)
CC1(C)S[C@@H]2[C@H](NC(=O)Cc3ccccc3)C(=O)N2[C@H]1C(=O)O,105% (inactive),102% (inactive),98.3% (inactive),101% (inactive),119% (inactive),66.2,185% (inactive),15.1% (inactive),92.1% (inactive),3% (inactive),-19.9% (inactive),1.23% (inactive),-1.26% (inactive),99.7% (inactive),0.08 (inactive),10% (inactive),2.89% (inactive)
COc1cc2c(cc1OC)C(C)=NC1(CCCCC1)C2,99.2% (inactive),98.6% (inactive),95.1% (inactive),106% (inactive),107% (inactive),62.8,215% (inactive),-29.2% (inactive),100% (inactive),6% (inactive),-21.7% (inactive),20.9% (inactive),8.37% (inactive),131% (inactive),-0.04 (inactive),-52% (inactive),-14.8% (inactive)
CC(=O)CC(c1ccc([N+](=O)[O-])cc1)c1c(O)c2ccccc2oc1=O (stereo not drawn),107% (inactive),105% (inactive),105% (inactive),118% (inactive),114% (inactive),60.4,115% (inactive),-5.11% (inactive),105% (inactive),-1% (inactive),-6.11% (inactive),1.39% (inactive),1.39% (inactive),99% (inactive),0.4 (inactive),2% (inactive),-11.9% (inactive)
CCCc1cc(C(N)=S)ccn1,96.9% (inactive),99.6% (inactive),101% (inactive),91.4% (inactive),93.1% (inactive),60.4,190% (inactive),0.94% (inactive),97% (inactive),2% (inactive),-5.23% (inactive),7.42% (inactive),-1.93% (inactive),97.6% (inactive),-0.28 (inactive),-25% (inactive),-18.4% (inactive)
COc1ccc(C(=O)NCc2cccnc2)cc1,103% (inactive),101% (inactive),98.6% (inactive),85.4% (inactive),94.6% (inactive),58.3,247% (inactive),11.9% (inactive),105% (inactive),7% (inactive),3.58% (inactive),-8.5% (inactive),1.75% (inactive),101% (inactive),-0.13 (inactive),6% (inactive),-24.8% (inactive)
Cc1ccc(Nc2ncccc2C(=O)O)cc1C,90.6% (inactive),123% (inactive),103% (inactive),80.3% (inactive),94.7% (inactive),64.4,264% (inactive),8.4% (inactive),114% (inactive),2% (inactive),0.08% (inactive),-7.34% (inactive),-0.86% (inactive),105% (inactive),-0.31 (inactive),15% (inactive),6.55% (inactive)
N=c1c[n+](N2CCOCC2)[n-]o1,102% (inactive),106% (inactive),112% (inactive),89.4% (inactive),96.2% (inactive),65,236% (inactive),13% (inactive),92.1% (inactive),3% (inactive),-6.36% (inactive),3.46% (inactive),-0.08% (inactive),95.1% (inactive),-0.07 (inactive),9% (inactive),7.09% (inactive)
CC(C)OC(=O)CC12CN3CN(C1)CC(CC(=O)OC(C)C)(C3)C2=O,99.5% (inactive),115% (inactive),90.1% (inactive),119% (inactive),105% (inactive),60.5,179% (inactive),-0.43% (inactive),92.3% (inactive),1% (inactive),-2.44% (inactive),11.2% (inactive),-2% (inactive),103% (inactive),0.12 (inactive),11% (inactive),39.2% (inactive)
